C diff HTS: C. difficile growth inhibitors, primary screen, HTS | Clostridium difficile clinical isolate growth, OD600, 24 h; stronger effect = lower value | growth activity, negative = inhibition, % at 16 µg/mL (by protocol) | 86,000 tested, 0.25% active | AID 1259249, 2017;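 active = mean growth activity at or below -80% and every replicate also at or below -80%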;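 also: 0% = DMSO wells and -100% = levofloxacin 16 µg/mL wells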
Starred values were filed as active, the others as inactive; ! = a repeat was not active. Only a selection was taken, and hits are over-represented in it overall.

SMILES	C diff HTS
COc1ccccc1NC(=O)N1C[C@@H]2N[C@H](C1)C2c1ccc(/C=C/c2ccccc2)cc1 (some centres not stated)	5
COc1ccc(NC(=O)N2[C@@H]3CNC[C@H]2C3c2ccc(-c3ccccc3)cc2)cc1 (some centres not stated)	31
N#Cc1cccc(-c2ccc(C3[C@@H]4CN(C(=O)C5CCCC5)C[C@H]3N4)cc2)c1 (some centres not stated)	13
CCCN(C)C[C@H]1OCCCC[C@@H](C)Oc2ccc(NC(=O)Nc3ccc(C(F)(F)F)cc3)cc2C(=O)N([C@H](C)CO)C[C@H]1C	-108*
C[C@@H]1CN([C@@H](C)CO)C(=O)c2cc(NC(=O)Cc3ccccc3)ccc2O[C@@H](C)CCCCO[C@@H]1CN(C)S(=O)(=O)c1ccc(F)cc1	2
CC(C)NC(=O)N(C)C[C@@H]1Oc2ncc(-c3ccccc3F)cc2C(=O)N([C@H](C)CO)C[C@H]1C	-4
CO[C@@H]1CN(C)C(=O)c2ccc(NC(=O)Nc3ccccc3F)cc2OC[C@@H](C)N(C(C)=O)C[C@H]1C	8
COc1ccc2c3c([nH]c2c1)[C@H](CO)N(C(=O)c1cccnc1)CC31CCN(C(=O)CN(C)C)CC1	0
C[C@H]1CN([C@@H](C)CO)C(=O)c2cccc(NC(=O)Nc3ccc(F)cc3)c2O[C@@H]1CN(C)Cc1ccc(-c2ccccc2)cc1	-4
CC(C)CC#Cc1ccc([C@@H]2[C@H](CO)N3CCCCN(C(=O)Nc4ccccc4)C[C@@H]23)cc1	-98*
COc1ccc(CN(C)C[C@@H]2Oc3c(NC(=O)Nc4ccc(C(F)(F)F)cc4)cccc3C(=O)N([C@@H](C)CO)C[C@H]2C)cc1	15
Cc1ccccc1-c1ccc(C2[C@H]3CNC[C@@H]2N3C(=O)Nc2ccc(C(F)(F)F)cc2)cc1 (some centres not stated)	-96*
N#Cc1cccc(-c2ccc(C3[C@@H]4CN(Cc5ccccc5)C[C@H]3N4)cc2)c1 (some centres not stated)	34
O=C(Nc1ccc(F)cc1)N1C[C@@H]2N[C@H](C1)C2c1ccc(/C=C/c2ccccc2)cc1 (some centres not stated)	-100*
CC(C)CC#Cc1ccc([C@H]2[C@@H](CO)N3CCCCN(C(=O)Nc4ccccc4)C[C@@H]23)cc1	-13
COCC(=O)Nc1ccc2c(c1)OC[C@@H](C)N(Cc1cncnc1)C[C@H](C)[C@H](OC)CN(C)C2=O	-2
O=C(Nc1ccc(F)cc1)N1[C@@H]2CNC[C@H]1C2c1ccc(-c2ccccc2)cc1 (some centres not stated)	59
O=C(C[C@@H]1CC[C@H]2[C@@H](COC[C@@H](O)CN2C(=O)Nc2ccc(C(F)(F)F)cc2)O1)NCC1CC1	-18
CO[C@@H]1CN(C)C(=O)c2ccc(NC(=O)C3CC3)cc2OC[C@H](C)N(CCc2ccccc2)C[C@H]1C	-2
COc1cccc(S(=O)(=O)N2C[C@@H]3N[C@H](C2)C3c2ccc(/C=C/c3ccccc3)cc2)c1 (some centres not stated)	-94*!
O=C(NCC[C@@H]1CC[C@@H](NC(=O)C2CC2)[C@@H](CO)O1)Nc1ccc(Cl)cc1	-4
CO[C@@H]1CN(C)C(=O)c2cc(NC(=O)Nc3ccc(Cl)c(Cl)c3)ccc2OC[C@@H](C)NC[C@@H]1C	-97*
CC(C)CC#Cc1ccc2c(c1)O[C@H](CN(C)Cc1cccnc1)[C@@H](C)CN([C@H](C)CO)S2(=O)=O	9
CC(C)C#Cc1ccc([C@H]2[C@@H](CO)N3CCCCN(C(=O)Nc4ccccc4)C[C@@H]23)cc1	-11
C[C@H](CO)N1C[C@H](C)[C@H](CN(C)Cc2ccc(-c3ccccc3)cc2)Oc2c(NC(=O)Nc3ccccc3)cccc2C1=O	6
SMILES	C diff HTS
O=C(Nc1ccc(C(F)(F)F)cc1)N[C@H]1CC[C@@H](CCNC(=O)c2ccccc2F)O[C@@H]1CO	1
O=C(Nc1cc(F)ccc1F)N1CCCCN2[C@@H](CO)[C@@H](c3ccc(C4=CCCCC4)cc3)[C@@H]2C1	-95*
C/C=C/c1ccc(C2[C@@H]3CN(C(=O)Nc4ccc(F)cc4)C[C@H]2N3)cc1 (some centres not stated)	-7
COc1cccc(CN2CC3(C2)CN(C(=O)C2CC2)[C@H](CO)c2c3c3ccc(OC)cc3n2C)c1	-13
CO[C@@H]1CN(C)C(=O)c2ccc(NC(=O)C3CC3)cc2OC[C@H](C)N(Cc2cccc(F)c2)C[C@H]1C	2
COc1ccc(S(=O)(=O)Nc2ccc3c(c2)C(=O)N([C@H](C)CO)C[C@@H](C)[C@H](CN(C)C)OCCCC[C@H](C)O3)cc1	-3
C[C@H]1CN([C@@H](C)CO)C(=O)c2cccc(NC(=O)Nc3ccc(C(F)(F)F)cc3)c2O[C@@H]1CN(C)Cc1ccc(C(F)(F)F)cc1	27
COc1ccc2c3c([nH]c2c1)[C@@H](CO)N(C(=O)C1CCOCC1)CC31CCN(C)CC1	1
O=C(CC1CC1)N1CC(=O)N2[C@@H](CO)[C@@H](c3ccc(C#Cc4ccccc4)cc3)[C@@H]2C1	-10
CO[C@H]1CN(C)C(=O)c2cc(NC(=O)Nc3ccc(Cl)cc3)ccc2OC[C@H](C)NC[C@@H]1C	-4
CCS(=O)(=O)Nc1ccc2c(c1)C(=O)N(C)[C@H]1CC[C@@H](CC(=O)OC)O[C@H]1CO2	-2
C[C@H](CO)N1C[C@H](C)[C@H](CN(C)Cc2ccccc2)Oc2c(NC(=O)Nc3ccc(C(F)(F)F)cc3)cccc2C1=O	13
CO[C@@H]1CN(C)C(=O)c2cc(NC(=O)Nc3ccc(Cl)c(Cl)c3)ccc2OC[C@H](C)NC[C@H]1C	-98*
Cn1c(=O)n2n(c1=O)[C@H](C1CC1)C=C1CN3[C@@H]([C@H](Cc4ccccc4)OC(=O)[C@@H]3Cc3ccccc3)[C@@H]12	-4
C[C@@H]1CCCCO[C@@H](CN(C)Cc2ccccc2)[C@@H](C)CN([C@@H](C)CO)C(=O)c2cc(NC(=O)C3CCCCC3)ccc2O1	-3
CC(=O)N1[C@@H]2Cn3c(cccc3=O)[C@H]1[C@@H](C(=O)N[C@H](C)c1ccccc1)[C@@H]2CO	-2
Cc1ccccc1-c1ccc(C2[C@@H]3CN(C(=O)Nc4ccc(F)cc4)C[C@H]2N3)cc1 (some centres not stated)	50
COc1ccc(-c2cnc3c(c2)C(=O)N([C@@H](C)CO)C[C@@H](C)[C@H](CN(C)C(=O)Cc2ccncc2)O3)cc1	4
CN(C)CC(=O)N[C@H]1CC[C@H](CCNC(=O)Nc2ccc(C(F)(F)F)cc2)O[C@H]1CO	-94*
CCC(=O)N[C@H]1CC[C@@H](CCNC(=O)Nc2ccc(F)cc2)O[C@@H]1CO	7
Cc1ccccc1-c1ccc(C2[C@@H]3CN(S(=O)(=O)c4ccccc4)C[C@H]2N3)cc1 (some centres not stated)	-13
COc1ccccc1-c1cn(CC[C@H]2CC[C@@H](NC(=O)NC(C)C)[C@@H](CO)O2)nn1	-2
CCNC(=O)C[C@@H]1CC[C@H]2[C@@H](COC[C@@H](O)CN2C(=O)Nc2ccc(C(F)(F)F)cc2)O1	-100*
CCS(=O)(=O)N1CCC2(CC1)CN(Cc1cccnc1)[C@@H](CO)c1c2c2ccc(OC)cc2n1C	1
O=C(Nc1cc(F)ccc1F)N1CCCCN2[C@H](C1)[C@H](c1ccc(C3=CCCCC3)cc1)[C@@H]2CO	11
COc1ccc(CN(C)C[C@@H]2OCCCC[C@@H](C)Oc3ccc(NC(=O)Nc4cccc5ccccc45)cc3C(=O)N([C@H](C)CO)C[C@H]2C)cc1	25
